# Data taken from PubChem BioAssay AID504848 (National Center for Advancing Translational Sciences (NCATS), 2011).
# In all, about 2,300 compounds went through this assay and about 1,400 (61%) were called active. Inconclusive results (about 29%) are left out. The call rests on the fitted dose curve; in most records, active means well fitted inhibition curve with a large enough effect; inconclusive means small, poorly fitted or top-dose-only effect, or effect the other way; inactive means no such curve, though single readings can be large or run the other way. The set was probably picked from earlier hits. Some of the results follow.
# Experiment: Confirmation screen for delayed death inhibitors of the malarial parasite plastid, 96 hour incubation; further: nearly all actives have a fitted effect of over 60% in size
# Settings: P. falciparum luciferase growth in erythrocytes; series mostly up to 28.7 µM
# Method in brief: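 Erythrocytes infected with luciferase-expressing P. falciparum (2% hematocrit, 0.1% parasitemia final) in RPMI 1640 with 0.5% Albumax, exposed to compounds 96 h at 37 C, 5% CO2. Growth inhibition read as decreased luciferase luminescence.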
# Potency means the concentration at half of the fitted maximal effect.
row,Compound,Potency
1,COC(=O)c1ccc(Sc2nnnn2-c2ccccc2)c([N+](=O)[O-])c1,12.6 µM (active)
2,Cc1cccc(NCc2cccc3ccccc23)n1,14.1 µM (active)
3,CCc1ccc(N/C(SCc2cccc(F)c2)=C(/C#N)C(=O)NCc2ccco2)cc1,7.94 µM (active)
4,COc1ccc2cc3cc(C(=O)Nc4ccc5c(c4)OCO5)oc3nc2c1,0.891 µM (active)
5,C=CCOc1ccc(/C=C\c2nc(O)c([N+](=O)[O-])c(=O)[nH]2)cc1OC,12.6 µM (active)
6,CC(C)N=C(NS(=O)(=O)c1ccccc1)C(Cl)(Cl)Cl,4.47 µM (active)
7,Cc1cc(C)c(C(=O)/C=C/c2cccc3ccccc23)c(=O)[nH]1,6.31 µM (active)
8,Cc1cc(C(C)(C)C)cc(C)c1CCNC(=O)c1c(C)noc1C,10 µM (active)
9,COc1cc(C(=O)NCc2ccncc2)cc(Br)c1OCc1ccccc1,8.91 µM (active)
10,COC(=O)C1=C(C)Nc2ncnn2C1c1ccccn1 (stereo unspecified),inactive
11,CCCN1C(=O)c2ccccc2NC1c1ccc(OC)cc1O (stereo unspecified),11.2 µM (active)
12,CCCn1c(CN2CCN(C(=O)OCC)CC2)nc2cc(NC(=O)C(C)C)ccc21,10 µM (active)
13,O=C(CCl)c1ccc2c(c1)CCN2C(=O)C1CCCCC1,11.2 µM (active)
14,COc1ccccc1-c1coc2cc(OC(=O)N3CCOCC3)ccc2c1=O,inactive
15,O=C(CCl)Nc1ccc(S(=O)(=O)Nc2nccs2)cc1,1.26 µM (active)
16,O=[N+]([O-])c1ccc(C[n+]2cccc3c4ccccc4ccc32)cc1,0.126 µM (active)
17,COc1cc(/C=C2/CCC/C(=C\c3cc(O)c(OC)c(Cl)c3)C2=O)cc(Cl)c1O,7.08 µM (active)
18,CC(C)C[C@H](NC(=O)c1[nH]cnc1C(=O)N[C@@H](Cc1ccccc1)C(=O)OC(C)(C)C)C(=O)OC(C)(C)C,6.31 µM (active)
19,O=C(C#Cc1ccccc1)Nc1cccc(F)c1,1 µM (active)
20,Cc1ccc2cc3cc(C(=O)NCCCN4CCCC4=O)oc3nc2c1,1 µM (active)
21,Cc1ccc(CN2CCC(n3nccc3NC(=O)c3ccccc3C)CC2)o1,12.6 µM (active)
22,CC(C)CNC(=O)C(=O)Nc1cc2c3c(c1)C(C)C(=O)N3CCC2 (stereo unspecified),14.1 µM (active)
23,COc1cc2c(cc1OC)CN(Cc1cc(=O)oc3c(C)c(C)ccc13)CC2,15.8 µM (active)
24,CCc1ccc(OCCNC(=O)c2ccco2)cc1,12.6 µM (active)

row,Compound,Potency
1,Cc1ccc(-n2ncc3c(SCc4ccccn4)ncnc32)c(C)c1,14.1 µM (active)
2,CCC(C(=O)O)C1OC(C(C)C(O)C(C)C(=O)C(CC)C2OC3(C=CC(O)C4(CCC(C)(C5CCC(O)(CC)C(C)O5)O4)O3)C(C)CC2C)C(C)CC1C (stereo unspecified),0.178 µM (active)
3,CC(C)C(=O)N1CCN(c2ccc(NC(=O)c3ccco3)cc2Cl)CC1,6.31 µM (active)
4,COc1ccc(C(=O)NCC(=O)N/N=C/c2ccc([N+](=O)[O-])s2)cc1OC,6.31 µM (active)
5,CCC(=O)c1ccc(N2CCN(C(=O)c3cc([N+](=O)[O-])ccc3N3CCN(C)CC3)CC2)c(F)c1,11.2 µM (active)
6,CC(C)CC1c2[nH]c3ccccc3c2CCN1CCCn1cccn1 (stereo unspecified),8.91 µM (active)
7,COc1ccc(C)cc1S(=O)(=O)N1CCN(S(=O)(=O)c2cc(C(=O)O)ccc2C)CC1,8.91 µM (active)
8,COc1cc(OC)cc(C(=O)Nc2ccc3c(c2)CCCN3C(=O)c2cccs2)c1,11.2 µM (active)
9,CN(C)S(=O)(=O)c1ccc(NCC2COc3ccccc3O2)c([N+](=O)[O-])c1 (stereo unspecified),12.6 µM (active)
10,c1ccc(SCc2cn(C[C@H]3CC[C@@H]([C@@H]4CC[C@H](Cn5cc(CSc6ccccc6)nn5)O4)O3)nn2)cc1,11.2 µM (active)
11,Cc1nnc(N2CCCC(C(=O)NCc3cccc(F)c3)C2)c2nn(-c3ccccc3)c(C)c12 (stereo unspecified),12.6 µM (active)
12,CCC(=O)Nc1cccc(C(=O)/C=C/c2ccccc2)c1,12.6 µM (active)
13,CCN1CCC(Nc2ccnc3cc(Cl)ccc23)CC1,0.158 µM (active)
14,O=C(/C(=C/c1ccc(Cl)cc1)c1nc2ccccc2[nH]1)c1ccccc1,1.26 µM (active)
15,CCCOc1ccc(/C=C/C(=O)NC2CCCCC2)cc1OC,15.8 µM (active)
16,CN(C)S(=O)(=O)c1ccc(Cl)c(NC(=O)CN2C(=O)NC(C)(C3CC3)C2=O)c1 (stereo unspecified),12.6 µM (active)
17,COc1ccccc1NC(=O)Cc1nnc(SCC(=O)NC2CCCCC2)n1C,inactive
18,Cc1ccc2nc(CNC(=O)C3CCC(=O)N(Cc4ccccc4F)C3)cn2c1 (stereo unspecified),11.2 µM (active)
19,OC(c1cc(C(F)(F)F)nc2c(Cl)cc(Cl)cc12)C1CCCCN1 (stereo unspecified),0.0224 µM (active)
20,COc1cc(C(=O)Nc2ccc(S(=O)(=O)Nc3cc(C)on3)cc2)cc(OC)c1OC,inactive
21,CC(=O)NC(=O)COC(=O)/C=C/c1c(C)nn(Cc2c(Cl)cccc2Cl)c1Cl,inactive
22,COc1cc(/C=C2\COC/C(=C\c3cc(OC)c(OC)c(OC)c3)C2=O)cc(OC)c1OC,2.51 µM (active)
23,COCCN(C(=S)Nc1ccc(OC)c(Cl)c1)C1CCN(C(C)C)CC1,11.2 µM (active)
24,Cc1oc(-c2ccccc2F)nc1CS(=O)(=O)CC(=O)NCCCN1CCN(C)CC1,inactive

row,Compound,Potency
1,COc1ccc(OC)c(C2=CC(=O)C[C@H](c3ccc4c(c3)OCO4)C2)c1,12.6 µM (active)
2,CCC/C(C#CCCN1C(=O)c2ccccc2C1=O)=C1/c2ccccc2C(=O)N1c1ccccc1,5.01 µM (active)
3,Cc1oc(-c2ccccc2Cl)nc1CSCC(=O)N1CCCC1,11.2 µM (active)
4,O=C(c1ccco1)N1CCN(C2c3ccccc3-c3ccccc32)CC1,12.6 µM (active)
5,O[C@@H](c1cc(C(F)(F)F)nc2c(C(F)(F)F)cccc12)[C@H]1CCCCN1,0.178 µM (active)
6,COc1cc(C(=O)Nc2ccc(Nc3ccccc3)cc2)cc(OC)c1OC,5.01 µM (active)
7,Cn1c(CCN2CCCCC2)nc2cc(NS(=O)(=O)c3ccc(F)cc3)ccc21,12.6 µM (active)
8,Cc1cc(=O)n2nc(N3CCC(C(=O)NCc4ccc(Cl)cc4)CC3)sc2n1,10 µM (active)
9,COc1ccc(Nc2nnc(-c3ccc(C)cc3)c3ccccc23)cc1C(=O)N1CCCCC1,0.251 µM (active)
10,O=C(c1ccc(Br)cc1)C(CN1CCOCC1)c1ccccc1 (stereo unspecified),3.98 µM (active)
11,Cc1cc(C(=O)N2CCCC(N3CCN(c4cccc(C(F)(F)F)c4)CC3)C2)c(C)o1 (stereo unspecified),10 µM (active)
12,O=C(N1CCOCC1)N1c2ccccc2Sc2ccccc21,inactive
13,CC1CCN(C(=O)Cn2cc(C(=O)c3ccco3)c3ccccc32)CC1,14.1 µM (active)
14,O=C1c2cccc3cc([N+](=O)[O-])cc(c23)C(=O)N1CCN1CCCC1,12.6 µM (active)
15,COc1cc([N+](=O)[O-])c(OC)cc1SCc1n[nH]c(=S)n1-c1ccc(F)cc1,15.8 µM (active)
16,Fc1ccc(Nc2nc(N3CCOCC3)nc(N3CCOCC3)n2)cc1,12.6 µM (active)
17,CC(=O)c1c(C)cc(C)c(CSc2nc(C)cc(=O)[nH]2)c1C,inactive
18,CC(SC#N)C(=O)C12CC3CC(CC(C3)C1)C2 (stereo unspecified),12.6 µM (active)
19,CC(=O)N1CCc2cc(S(=O)(=O)N3CC(C)CC(C)C3)ccc21 (stereo unspecified),8.91 µM (active)
20,COC(=O)C1=C(C)N(CC2CC2)C(=NCc2cc(OC)c(OC)c(OC)c2)N[C@H]1c1ccccc1,11.2 µM (active)
21,CCOc1ccc(S(=O)(=O)Nc2cc(S(=O)(=O)N(CC)CC)ccc2N2CCCC2)cc1,0.501 µM (active)
22,Cc1[nH]c(C)c(C(=O)/C=C/c2ccc([N+](=O)[O-])cc2)c1C,7.94 µM (active)
23,O=C(Nc1ccccc1N1CCOCC1)c1ccc(F)c(S(=O)(=O)N2CCOCC2)c1,8.91 µM (active)
